# Laboratory results as given in PubChem BioAssay (NCI).
# Values joined by “and” are separate entries in the source; they are usually repeats but may differ in a detail not shown here. Equal entries are not always repeated. Compounds without any hit were thinned out: in the full panel of roughly 83,000, 20% have a hit.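 In brief: 96-well plates, 48 h treatment, single concentration, percent growth endpoint.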 A structure can be active in one record and inactive in another. Active and inactive are the calls of the source. How the source made its calls: active means growth percent below 10; inactive means the rest.
# Test system: MDA-MB-468 breast
# Assay: NCI-60 one-dose screen, 48 h (100 = growth as untreated, 0 = no growth, -100 = all killed)
# Details: 10 µM unless noted
row,Structure (SMILES),growth
1,O=C1c2cccnc2-c2ncccc21,100% [100 µM] (inactive)
2,Cn1cc(-c2nc(-c3c[nH]c4ncccc34)cs2)c2ccccc21,-19% (active)
3,C#Cc1cc(C(=O)Nc2ccc(CN3CCN(C)CC3)c(C(F)(F)F)c2)ccc1C,66.5% (inactive)
4,Cc1ccc(NC(=O)C(Cl)Cl)cc1,90.9% (inactive)
5,COc1ccc(OC)c(/C=C2\COc3ccc(O)cc3C2=O)c1,82.7% (inactive)
6,COC(=O)Nc1cccc(Cl)c1OC,90.1% (inactive)
7,CCOC(=O)Nc1ccc(-c2nc(-c3cccc(OCCN4CCOCC4)c3)c(-c3ccnc(Br)c3)[nH]2)cc1,33.9% (inactive)
8,C=C1C(=O)O[C@H]2[C@H]1CC/C(COC(=O)NCCc1ccc(OC)c(OC)c1)=C\CC[C@@]1(C)O[C@@H]21,16.9% (inactive)
9,Cn1c(=O)c2[nH]c(C(O)c3ccc(Cl)cc3)nc2n(C)c1=O (stereo not given),96.7% (inactive)
10,COc1cc(CNS(=O)(=O)c2ccc(C)cc2)ccc1OCc1cn(-c2ccc(F)cc2)nn1,62.3% (inactive)
11,Nc1nccc2c1ccn2-c1ccc(NC(=O)c2ccc(N3CCOCC3)c(C(F)(F)F)c2)cc1,27.6% (inactive)
12,O=[N+]([O-])c1cc(/C=N/Nc2nc(N/N=C/c3ccc(Cl)c([N+](=O)[O-])c3)nc(N3CCCCC3)n2)ccc1Cl,68.8% (inactive)
13,Oc1ccc(-c2nc3ccc(/C(=N\N=C\c4ccc(Cl)cc4)c4ccccc4)cc3[nH]2)cc1,79.5% (inactive)
14,COC(=O)[C@]12CC[C@@H](C)[C@H](C)[C@@H]1C1=CC[C@@H]3[C@@]4(C)C=C(O)C(=O)[C@@]5(C)COC(=C54)C[C@@]3(C)[C@]1(C)CC2,-57.7% (active)
15,O=C(O)c1ccc(-n2cc(CNc3ccc(Cl)cc3)c(-c3ccc(F)cc3)n2)cc1,106% (inactive)
16,OC1CCC(Oc2cccc3cnc(Nc4ccc5nc[nH]c5c4)nc23)CC1 (stereo not given),-42.4% (active) and 69.7% (inactive)
17,Cc1nc(N)nc2c1CCC(Nc1ccccc1)S2 (stereo not given),100% (inactive)
18,O=C(NC[C@H](O)CO)c1ccncc1Nc1ccc(I)cc1F,103% (inactive)
19,CN1CCN(CC(=O)N2c3cccc4cccc(c34)N(C(=O)CN3CCN(C)CC3)C2c2cn(-c3ccccc3)nc2-c2cccc([N+](=O)[O-])c2)CC1,-68.9% (active)
20,CCO/C=N/C1=C(C#N)C(c2ccc(OC)cc2)c2c(c3ccccc3n(C)c2=O)O1 (stereo not given),105% (inactive)
21,CCOC(=O)C(C(C)=O)c1nc2sc3cc(Cl)ccc3n2c(=N)c1C#N (stereo not given),4.75% (active)
22,CN1CCN(CCCOc2cccc3nc(Nc4ccc(Cl)c(F)c4)ccc23)CC1,33.2% (inactive)
23,CCCCN=C(N)c1ccc(OCCSCCOc2ccc(C(N)=NCCCC)cc2)cc1,38.9% (inactive)
24,COc1ccc(/C=C2\Oc3cc(OCCCN4CCCC4)ccc3C2=O)cc1,74.1% (inactive)
25,Nc1c(C(=O)Nc2ccccc2F)sc2nc3c(cc12)CCCC3,26.4% (inactive)
